Experimental data: paper PMC4336329 (PLoS ONE, 2015)
About 14,000 (4.5%) of roughly 310,000 compounds showed an effect of 50% or more. The effect is printed as a negative number. What follows is part of a selection rich in strong results, with near analogues and random picks from the rest.

Biological target: human ether-à-go-go-related gene (hERG) potassium channel (human, UniProt Q12809)
Assay: primary screen, population patch clamp on CHO cells stably expressing hERG; higher = less effect of the substance
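Also: peak tail current of the secondary pulse compared with the same well before compound.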

human ether-à-go-go-related gene (hERG) potassium channel, sequence (Q12809 whole entry, looked up): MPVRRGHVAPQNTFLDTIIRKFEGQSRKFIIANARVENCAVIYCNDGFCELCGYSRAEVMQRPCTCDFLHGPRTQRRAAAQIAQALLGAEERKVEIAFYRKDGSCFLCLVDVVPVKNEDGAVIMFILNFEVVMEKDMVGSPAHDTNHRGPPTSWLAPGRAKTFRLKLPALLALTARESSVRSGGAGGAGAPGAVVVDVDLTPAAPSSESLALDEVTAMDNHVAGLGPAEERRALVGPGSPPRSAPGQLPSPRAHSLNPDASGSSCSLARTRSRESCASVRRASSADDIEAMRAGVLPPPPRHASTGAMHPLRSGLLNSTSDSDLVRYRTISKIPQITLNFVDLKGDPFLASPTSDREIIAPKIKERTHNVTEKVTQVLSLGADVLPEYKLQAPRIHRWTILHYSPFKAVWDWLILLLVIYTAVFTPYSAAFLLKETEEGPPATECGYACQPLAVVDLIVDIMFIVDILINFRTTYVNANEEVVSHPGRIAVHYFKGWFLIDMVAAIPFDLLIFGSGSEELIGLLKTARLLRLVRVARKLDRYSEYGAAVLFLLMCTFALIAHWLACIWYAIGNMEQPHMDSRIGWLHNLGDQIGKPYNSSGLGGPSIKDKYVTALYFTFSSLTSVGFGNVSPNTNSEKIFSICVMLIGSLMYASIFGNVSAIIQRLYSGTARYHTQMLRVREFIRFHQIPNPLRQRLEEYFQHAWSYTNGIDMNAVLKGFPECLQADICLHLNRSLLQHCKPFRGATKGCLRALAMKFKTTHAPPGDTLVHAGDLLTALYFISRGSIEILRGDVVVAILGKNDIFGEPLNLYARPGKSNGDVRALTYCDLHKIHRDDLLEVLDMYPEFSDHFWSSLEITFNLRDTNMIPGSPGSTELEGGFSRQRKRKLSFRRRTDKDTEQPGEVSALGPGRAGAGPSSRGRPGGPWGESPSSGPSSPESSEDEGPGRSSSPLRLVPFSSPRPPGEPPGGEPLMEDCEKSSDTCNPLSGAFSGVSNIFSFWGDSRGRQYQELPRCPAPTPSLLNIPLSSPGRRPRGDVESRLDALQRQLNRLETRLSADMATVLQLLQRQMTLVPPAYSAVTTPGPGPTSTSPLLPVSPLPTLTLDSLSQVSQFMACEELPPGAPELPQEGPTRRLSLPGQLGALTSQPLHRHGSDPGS

Row | Structure (SMILES) | hERG current change (%, negative = inhibition) at 10uM [%]
1 | CCOC(=O)C1CCCN(Cc2ccc(OCc3ccccc3)c(OC)c2)C1.O=C(O)C(=O)O (stereo not drawn) | -62.2
2 | COc1ccccc1NC(=O)C1(C)Cc2ccccc2C(=O)O1 (stereo not drawn) | -10.2
3 | COC(=O)c1nc2n(n1)C(c1ccc([N+](=O)[O-])cc1)C(C(=O)Nc1ccc(Cl)cc1)=C(C)N2 (stereo not drawn) | 13.5
4 | O=C(NCc1ccccn1)C1CCN(Cc2cccc(OCc3ccccc3)c2)CC1.O=C(O)C(=O)O | -35.7
5 | [O-][Cl+3]([O-])([O-])[O-].c1ccc(-c2cc(-c3ccccc3)[n+](-c3ccccc3)c(-c3ccccc3)c2)cc1 | -71.3
6 | CCc1ccc(NC(=O)C/C(C)=N/NC(=O)COc2ccccc2C)cc1 | -53.2
7 | CCc1cccc2c(C(=O)COC(=O)c3nccnc3N)c[nH]c12 | -5.69
8 | COc1ccc(-n2cc(-c3ccc(OC(F)F)cc3)[n+]3c2CCCCC3)cc1.[Br-] | -76.3
9 | Cc1ccc(CS(=O)(=O)c2ncc(Cl)c(C(=O)Nc3nnc(C(C)C)s3)n2)cc1 | 9.25
10 | N#Cc1ccc(-c2nc3ccccc3nc2-c2ccccc2)cc1C#N | 21.7
11 | CC(=O)c1cccc(NC(=O)CCn2c(=S)oc3ccccc32)c1 | 9.8
12 | CC1CCc2c(nc3sc4c(c3c2N)CCCC4)C1 (stereo not drawn) | -11.5
13 | Cc1ccc2nc(SCC(=O)Nc3ccc(C(N)=O)cc3)[nH]c2c1 | 3.74
14 | Cc1cc(C(F)F)n2ncc(C(=O)N3CCC(C(N)=O)CC3)c2n1 | 16.1
15 | CC(C)(C)NC(=O)c1cnn2c1NC(c1ccc(F)cc1)CC2C(F)(F)F (stereo not drawn) | 2.13
16 | Br.CCCCN1C2=NCCCN2c2ccccc21 | -54.5
17 | CC(/C=C/c1ccccc1)=N\NC(=O)c1ccc2c(c1)OCCO2 | 3.3
18 | CC(=O)c1ccc(S(=O)(=O)N2CCC(Oc3ccc(-n4cnnn4)cc3)CC2)cc1 | 21.9
19 | COc1ccc(OC)c(NC2=C(Cl)C(=O)N(Cc3ccccc3)C2=O)c1 | 5.06
20 | COc1ccc2c(c1)c(=O)oc1cc(O)ccc12 | 3.99
21 | Cc1ccc(CNC(=O)C23CN(Cc4ccccc4)CC2C(c2cccc([N+](=O)[O-])c2)=NO3)cc1 (stereo not drawn) | -0.125

Row | Structure (SMILES) | hERG current change (%, negative = inhibition) at 10uM [%]
22 | Cc1ccc(-c2n[nH]c(=S)n2/N=C\c2ccco2)cc1 | 24.1
23 | CC(C)N(Cc1cc2ccccc2[nH]c1=O)C(=O)c1cccc([N+](=O)[O-])c1 | -13.4
24 | Cc1cc(=O)n2nc(N3CCC(C(=O)N4CCN(c5ccccc5)CC4)CC3)sc2n1 | -11.9
25 | CC(=O)c1cccc(NC(=O)c2ccc3c(c2)C(=O)N(Cc2cccnc2)C3=O)c1 | -9.85
26 | COc1ccc(NC(=O)c2ccco2)cc1NC(=O)c1cc2ccccc2o1 | 3.33
27 | CCOC(=O)N1CCN(C(=O)Nc2ccc(Cl)cc2)CC1 | -11.4
28 | CS(=O)(=O)N(CC(=O)N1CCN(Cc2ccccc2)CC1)c1cccc(Cl)c1 | -63.8
29 | COc1ccc2oc(C)c(C(=O)NN)c2c1 | -1.4
30 | NCc1cccc(CNc2ccc([N+](=O)[O-])cc2C(N)=O)c1 | -19.9
31 | Cc1nn(Cc2ccccc2)c(C)c1C(=O)OCC(=O)c1cc(C)n(CC(F)(F)F)c1C | -2.57
32 | COc1cc2c(cc1OC)C(COc1ccc([N+](=O)[O-])cc1)N(C(C)=O)CC2 (stereo not drawn) | -77.4
33 | O=C(Nc1ccc(C(F)(F)F)cc1)C1CCCN1S(=O)(=O)c1cccc2cccnc12 (stereo not drawn) | -51.9
34 | CC1(C)SC(=S)N(NC(=O)Nc2ccccc2)C1N(O)C(=O)Nc1ccccc1 (stereo not drawn) | 12.7
35 | CC(C)C(=O)Nc1ccc(N2CCN(C)CC2)c(F)c1 | 14.2
36 | COc1ccc(F)c(CN2CCC(n3nccc3NC(=O)C3CCOC3)CC2)c1 (stereo not drawn) | 5.47
37 | O=C(NCc1cc([N+](=O)[O-])ccc1O)c1cccc(NS(=O)(=O)c2ccccc2)c1 | 18.3
38 | N=c1c(S(=O)(=O)c2ccc(Cl)cc2)cc2c(=O)n3ccccc3nc2n1CCN1CCOCC1 | -46.4
39 | O=C(CCCc1ccccc1)Nc1ccnn1C1CCN(Cc2ccccn2)CC1 | -15.2
40 | CCCn1c(=N)c(C(=O)NCC2CCCO2)cc2c(=O)n3cccc(C)c3nc21 (stereo not drawn) | -76.3
41 | CN1CCN(CCc2nc3cc(NC(=O)COc4ccc([N+](=O)[O-])cc4)ccc3n2C)CC1 | 16.1
42 | Br.CC(C)(C)C(=O)CN1C2=NCCN2c2ccccc21 | -32.1

Row | Structure (SMILES) | hERG current change (%, negative = inhibition) at 10uM [%]
43 | Cn1c(=O)c(C(=O)CN2CCCCCC2)c(N)n(Cc2ccccc2)c1=O | -13.5
44 | Cn1cccc1-c1nc2ccccc2n1Cc1ccccc1 | -29.1
45 | O=C(c1ccc2nc(N3CCOCC3)sc2c1)N1CCN(C(=O)c2ccco2)CC1 | -47.4
46 | CC(C)C(=O)Nc1cccc(C(=O)Nc2ccc(S(=O)(=O)Nc3nccs3)cc2)c1 | 8.32
47 | CC(CN1CCC(n2nccc2NC(=O)CCCc2ccccc2)CC1)c1ccccc1 (stereo not drawn) | -51.9
48 | CCOC(=O)C1(CCOc2ccccc2)CCN(Cc2ccc(CO)o2)CC1 | -73.8
49 | O=C1CC(NNc2nc3ccccc3s2)C(=O)N1c1ccc(F)cc1 (stereo not drawn) | 3.25
50 | O=C(COc1ccc2ccc(=O)oc2c1)NC1CCCCC1 | 1.43
51 | COc1ccc(CN(C)CC(=O)NC(C)c2ccccc2)c(OC)c1 (stereo not drawn) | -13.8
52 | O=C(CCc1ccccc1)N1CCCN(C(=O)CCc2ccccc2)CC1 | -51.5
53 | CCOC(=O)C1(Cc2ccc(OC)cc2)CCN(C(=O)c2sc(C)nc2C)CC1 | 1.86
54 | Cc1c2cnn(CC(=O)NCCCN3CC(C)CC(C)C3)c(=O)c2c(C)n1Cc1ccc(Cl)cc1 (stereo not drawn) | -52.6
55 | CCCc1nnc(NC(=O)CC(C)c2ccccc2)s1 (stereo not drawn) | 2.66
56 | C[C@]12CC[C@@H]3c4ccc(OS(=O)(=O)[O-])cc4CC[C@H]3[C@@H]1CCC2=O.[Na+] | 16.9
57 | O=C(c1ccc(CS(=O)(=O)c2ccc(Br)cc2)o1)N1CCN(c2ccc(F)cc2)CC1 | 6.91
58 | Cc1nc2ccc(NC(=O)N3CCC(c4ccccc4)C3)cc2nc1C (stereo not drawn) | -11.4
59 | CCCN(CCO)Cc1cccc(Br)c1 | -0.752
60 | COC(=O)c1ccc(NC(=O)CCc2nnc3ccc(N4CCC5(CC4)OCCO5)nn23)cc1 | 10.1
61 | N#CCN1CCCC(C(N)=O)C1 (stereo not drawn) | 0.891
62 | COCCNCC(=O)NC12CC3CC(CC(C3)C1)C2 | 8.91
63 | COc1ccc2oc(C(=O)c3ccccc3)c(NC(=O)CN3CCN(C)CC3)c2c1 | -59.8

Row | Structure (SMILES) | hERG current change (%, negative = inhibition) at 10uM [%]
64 | COC(=O)c1ccc(NC(=O)CN2CCN(CC#N)CC2)cc1.O=C(O)C(=O)O | 3.24
65 | COc1ccccc1C(=O)Nc1ccc(CN2CCCCC2)cc1 | -28.4
66 | O=C(Cn1c[n+](CC(=O)c2ccc([N+](=O)[O-])cc2)cn1)c1ccc([N+](=O)[O-])cc1.[Br-] | 21.3
67 | COc1cccc(N2CCN(C(=O)CCC(=O)N3CCOc4ccc(C)cc43)CC2)c1 | -30.3
68 | CCC(C(=O)NCCCN(CC)Cc1ccccc1)n1nc(C)c2sc3ccccc3c2c1=O (stereo not drawn) | -68.1
69 | CS(=O)(=O)N1CCN(C2C3CC4CC(C3)CC2C4)CC1.O=C(O)C(=O)O (stereo not drawn) | 26.3
70 | CCN(CC)C(=O)CSc1nnc2sc3ccccc3n12 | 14.8
71 | O=c1ccc2cc(S(=O)(=O)N3CCN(c4ccc(Cl)cc4)CC3)ccc2o1 | -52.8
72 | C=CCN(CC=C)C(=O)C1CCN(S(=O)(=O)c2ccc(N3CCCC3=O)cc2)CC1 | 5.01
73 | COc1ccc(C(CNCC(=O)Nc2ccccc2F)N(C)C)cc1.O=C(O)C(=O)O (stereo not drawn) | -35.1
74 | Cc1cc(SCC(=O)NCCC2=CCCCC2)nc2ccccc12 | -10.9
75 | Cc1cc(N2CCN(c3ccc(F)cc3)CC2)nc(-c2ccccc2)n1 | -13.7
76 | Cc1ccc(C)c(N2CCN(C(=O)c3ccc4nsnc4c3)CC2)c1 | -1.44
77 | Cc1cc(NC(=O)CCC(=O)N(CCC(C)C)C(C(=O)NC2CCCC2)c2ccccc2C)no1 (stereo not drawn) | -21.5
78 | COC(=O)CCC(=O)OC1(C)C(=O)C=C2C=C(C3CC3)N(C(CO)CO)C=C2C1=O (stereo not drawn) | 5.72
79 | Cc1ccc(C(=O)N/C(=C\c2ccco2)C(=O)NCCN2CCOCC2)cc1C | -3.01
80 | O=C(COc1ccc(S(=O)(=O)N2CCOCC2)cc1)NCC1CCCO1 (stereo not drawn) | -15.1
81 | O=C(OCC(=O)N1CCN(C(=O)c2ccco2)CC1)c1ccccc1O | -18.2
82 | O=C(NCCO)/C(=C/c1cccc([N+](=O)[O-])c1)NC(=O)c1ccco1 | 26.5
83 | CCN(CC)c1ccc(/C=C2/C(=O)ON=C2C)cc1 | -20.9
84 | Cl.Nc1c2c(nc3ccccc13)CCCC2 | -39.7
